{"source": "the supplement of paper PMC10338343", "note": "± gives the standard deviation.", "data": [{"system": "MILI (PIWIL2) piRISC loaded with L1MC piRNA (26 nt)", "test": "pre-steady-state target cleavage rate (min^-1); guide: L1MC piRNA 5'p-UAACUAAAUACUAUGCAAGCUGUAGG; higher = faster piRNA-guided slicing of the target", "conditions": "auxiliary factor: 500 nM mouse GTSF1", "method": "(§1)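 Cleave-'n-Seq: a library of target RNAs (target site embedded in constant flanks, ACAGCATTCCGCGTTAGTGATATCCG... 5' flank; DNA-blocked outside the site) at 0.1 nM was incubated with 1 nM active mouse MILI or MIWI piRISC (synthetic 5'-monophosphorylated piRNA guide) with or without 500 nM mouse GTSF1 at 33 °C for 1 min to 16 h. Uncleaved targets were sequenced and normalised to non-target controls, and the pooled three trials were fitted to a burst-and-steady-state model to give the pre-steady-state cleavage rate (min^-1; k3 is constrained to at most 1e-4). Sequence is the target site only; target names encode pairing extent (gX:gY) and contiguous / 1-mismatch / 2-mismatch / bulge geometry. Fits with R² ≤ 0 are excluded.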", "values": [{"sequence": "UCCUGGAUGUGCUUGCAUAGUAUUAAGUUA", "pre-steady-state target cleavage rate": "0.162 ± 0.025"}, {"sequence": "UCCUGGAACACCUUGCAAAGUAUUUAGUUA", "pre-steady-state target cleavage rate": "0.0999 ± 0.015"}, {"sequence": "UCCUCCUUCAGCUUCCAUAGUAUUUAGUUA", "pre-steady-state target cleavage rate": "0.0522 ± 0.015"}, {"sequence": "UCCUGGAUGUGCUUGCAUAGUAUUAAGUAA", "pre-steady-state target cleavage rate": "0.015 ± 0.0059"}, {"sequence": "UCCUGGAUGUCGAUCCAUAGUAUUUAGUUA", "pre-steady-state target cleavage rate": "0.00686 ± 0.0039"}, {"sequence": "UCCUGGAUGUCGAUGCAUAGUGUUUAGUUA", "pre-steady-state target cleavage rate": "0.0372 ± 0.0094"}, {"sequence": "UCCUGCUACACCUUGCAUAGUAUUAAGUUA", "pre-steady-state target cleavage rate": "0.178 ± 0.034"}, {"sequence": "UCCUCCUACAGCAUGCAUAGUAUUUUCAAA", "pre-steady-state target cleavage rate": "0.138 ± 0.03"}, {"sequence": "UCCUCCUACAGCUUGCAUAGUAAUUACAAA", "pre-steady-state target cleavage rate": "0.18 ± 0.039"}, {"sequence": "UCCUGGAUGUCCUUGCAAAGUAUUUAGUUA", "pre-steady-state target cleavage rate": "0.0392 ± 0.0098"}, {"sequence": "UCCUGGAUCAGCUUCCUUAGUAUUUAGUUA", "pre-steady-state target cleavage rate": "0.122 ± 0.018"}, {"sequence": "UCCUCCUAGUGCUUGCAUAGUAUUUUCAAA", "pre-steady-state target cleavage rate": "0.0158 ± 0.0057"}, {"sequence": "UCCUGCUACUGCAUGCAUAGUAUUUAGUUA", "pre-steady-state target cleavage rate": "0.282 ± 0.025"}, {"sequence": "UCCUGCUACAGCUUGCAUAGUAUUUAGUA", "pre-steady-state target cleavage rate": "0.335 ± 0.07"}, {"sequence": "UCCUGCUACACUUGCAUAGUAUUUAGUUA", "pre-steady-state target cleavage rate": "0.268 ± 0.021"}, {"sequence": "UCCUGGAUGAGCUUGCAUAGUAAUUUGUUA", "pre-steady-state target cleavage rate": "0.0508 ± 0.018"}, {"sequence": "UCCUGGAUCAGCUUGCAUAGUAUUUCGUUA", "pre-steady-state target cleavage rate": "0.147 ± 0.034"}, {"sequence": "UCCUCCUACGGCUUGCAUAGUAUUUAGUUA", "pre-steady-state target cleavage rate": "0.298 ± 0.018"}, {"sequence": "UCCUGCAUCAGCUUGCAUAGUAUUUAGUAA", "pre-steady-state target cleavage rate": "0.223 ± 0.019"}, {"sequence": "UCCUGGAUGUCGAUGCAUAGUAUUUAGUCUA", "pre-steady-state target cleavage rate": "0.0115 ± 0.0055"}, {"sequence": "UCCUGCUACAGCUUGCAUUGUAUUAAGUUA", "pre-steady-state target cleavage rate": "0.215 ± 0.03"}, {"sequence": "UCCUGGAACUGCUUGCAUAGUAUAUAGUUA", "pre-steady-state target cleavage rate": "0.128 ± 0.021"}, {"sequence": "UCCUGCUACAGCUUGGAUAGUAUUUAGAAA", "pre-steady-state target cleavage rate": "0.0121 ± 0.0049"}, {"sequence": "UCCUGCUACUAGCUUGCAUAGUAUUUAGUUA", "pre-steady-state target cleavage rate": "0.176 ± 0.022"}, {"sequence": "UCCUGGAUGUCCUUGCAUAGUAUUUAGUUC [g2:g19:cont:t1C]", "pre-steady-state target cleavage rate": "0.0893 ± 0.011"}, {"sequence": "UCCUCCUUCAGCUUGCAUAGUAUUUUCAAA", "pre-steady-state target cleavage rate": "0.115 ± 0.022"}, {"sequence": "UCCUGGAUGUCGUUGCAUAGUAUUAUGUUA", "pre-steady-state target cleavage rate": "0.156 ± 0.045"}]}, {"system": "MILI (PIWIL2) piRISC loaded with L1MC piRNA (26 nt)", "test": "pre-steady-state target cleavage rate (min^-1); guide: L1MC piRNA 5'p-UAACUAAAUACUAUGCAAGCUGUAGG; MIWI and MILI are mouse PIWI proteins and EfPiwi is from a freshwater sponge; tags in brackets are library labels; higher = faster piRNA-guided slicing of the target", "conditions": "auxiliary factor: none (no GTSF1)", "method": "as §1", "values": [{"sequence": "UCCUGGAUGUGCUUGCAUAGUAUUAAGUUA", "pre-steady-state target cleavage rate": "0.00745 ± 0.0021"}, {"sequence": "UCCUGGAACACCUUGCAAAGUAUUUAGUUA", "pre-steady-state target cleavage rate": "0.0069 ± 0.0021"}, {"sequence": "UCCUGGAUGUCGAUGCAUAGUGUUUAGUUA", "pre-steady-state target cleavage rate": "0.0049 ± 0.0026"}, {"sequence": "UCCUGGAUGUCCUUGCAAAGUAUUUAGUUA", "pre-steady-state target cleavage rate": "0.00687 ± 0.002"}, {"sequence": "UCCUGGAUCAGCUUCCUUAGUAUUUAGUUA", "pre-steady-state target cleavage rate": "0.00478 ± 0.0016"}, {"sequence": "UCCUGCUACUGCAUGCAUAGUAUUUAGUUA", "pre-steady-state target cleavage rate": "0.00943 ± 0.0022"}, {"sequence": "UCCUGCUACACUUGCAUAGUAUUUAGUUA", "pre-steady-state target cleavage rate": "0.00611 ± 0.0023"}, {"sequence": "UCCUGGAUCAGCUUGCAUAGUAUUUCGUUA", "pre-steady-state target cleavage rate": "0.00354 ± 0.0024"}, {"sequence": "UCCUCCUACGGCUUGCAUAGUAUUUAGUUA", "pre-steady-state target cleavage rate": "0.0137 ± 0.004"}, {"sequence": "UCCUGCAUCAGCUUGCAUAGUAUUUAGUAA", "pre-steady-state target cleavage rate": "0.00464 ± 0.0032"}, {"sequence": "UCCUGGAACUGCUUGCAUAGUAUAUAGUUA", "pre-steady-state target cleavage rate": "0.00491 ± 0.0025"}, {"sequence": "UCCUGCUACUAGCUUGCAUAGUAUUUAGUUA", "pre-steady-state target cleavage rate": "0.0074 ± 0.0023"}, {"sequence": "UCCUGGAUGUCCUUGCAUAGUAUUUAGUUC [g2:g19:cont:t1C]", "pre-steady-state target cleavage rate": "0.00931 ± 0.0026"}]}]}
